# Source: PubChem BioAssay (Tox21)
# Records with an inconclusive call do not appear. Calls of active or inactive are those of the source. Calls follow the shape of the full dose curve.
# Test: qHTS assay to identify small molecule agonists of the NFkB signaling pathway - cell viability counter screen (AID 1159515); also: nearly all actives have a fitted effect of over 55% in size
# Settings: NFkB-bla ME-180 viability, CellTiter-Glo luminescence, 5 h; series mostly up to 61 µM
# Text: National Center for Advancing Translational Sciences [NCATS]
# NIH Chemical Genomics Center [NCGC]
# U.S. Environmental Protection Agency [EPA]
# National Institutes of Environmental Health Sciences [NIEHS]
# National Toxicology Program [NTP]
# U.S. Food and Drug Administration [FDA]
# Transcription factors and their stimulated target gene expression play pivotal roles across many cellular processes including responses to environmental stimuli. Proper regulation of associated pathways is critical to maintain cell health and function. Constitutive activation of transcription factor pathways has been implicated in tumors as it may block cellular functions such as apoptosis and lead to invasion and metastasis. One important transcription factor that stimulates gene expression in response to cytokines, UV radiation, and other stimuli is nuclear factor-kappa B (NFkB). To measure activation of the NFkB pathway, the CellSensor NFkB-bla ME-180 cell line (Life Technologies, Carlsbad, CA) that stably expresses beta-lactamase reporter gene under the regulation of a NF-kB response element was used. This assay allows measurement of the NFkB pathway activity induced by compounds in a ME-180 cell line. This system quantitates NF-kB activity using a FRET-based assay system where beta-lactamase expression disrupts FRET, allowing for fluorescent measurement of activity. This cell line has been used to screen the Tox21 10K compound library and to identify compounds that induce the NFkB pathway activity. The cytotoxicity of the Tox21 compound library against the NFkB-bla ME-180 cell line was tested in parallel by measuring cell viability using the CellTiter-Glo assay in the same wells.
# Tox21 Assay Protocol Summary:
# NFkB-bla ME-180 cells were dispensed at 2,000 cells/6 uL of assay medium per well into black wall/clear-bottom 1536-well plates using a Multidrop Combi (ThermoFisher Scientific, Waltham, MA) dispenser. After the assay plates were incubated at 37 C and 5% CO2 for an overnight, 23 nL of compounds dissolved in DMSO, positive controls or DMSO only was transferred to the assay plate by a Pintool station (Kalypsys, San Diego, CA). The assay plates were incubated at 37 C and 5% CO2 for 5 hr. One uL of LiveBLAzer B/G FRET substrate (Life Technologies) was added using a Flying Reagent Dispenser (Aurora Discovery, San Diego, CA) and the plates were incubated at room temperature for 1.5 hr. Fluorescence intensity (405 nm excitation, 460 nm and 530 nm emissions) was measured using an Envision plate reader (PerkinElmer, Shelton, CT). For cytotoxicity, 3 ul/well of CellTiter-Glo reagent was added into the assay plates using an FRD. After 30 min incubation at room temperature, the luminescence intensity was measured using a ViewLux plate reader (PerkinElmer).
row,Compound,outcome
1,O=C(c1ccc(O)cc1)c1ccc(O)cc1O,inactive
2,CC(=O)Nc1ccc(C(=O)O)cc1,inactive
3,CC(C)NCC(O)COc1cccc2ccccc12 (stereo not given),inactive
4,NC(=O)/N=N/C(N)=O,inactive
5,CCCCCCOC(C)=O,inactive
6,CCCCCCCCCCCCN,inactive
7,C=C(C)C(=O)OCC(CC)(COC(=O)C(=C)C)COC(=O)C(=C)C,inactive
8,O=[N+]([O-])c1cccc(Cl)c1,inactive
9,CCOC(=O)[C@H](CCc1ccccc1)N[C@@H](C)C(=O)N1Cc2ccccc2C[C@H]1C(=O)O,inactive
10,Cc1cc(O)cc(C)c1Cl,inactive
11,CC#C[C@]1(O)CC[C@H]2[C@@H]3CCC4=CC(=O)CCC4=C3[C@@H](c3ccc(N(C)C)cc3)C[C@@]21C,inactive
12,CCCCC(CC)C(=O)OCCOCCOCCOC(=O)C(CC)CCCC (stereo not given),inactive
13,O=C(c1cc(O)c(O)c(O)c1)c1ccc(O)c(O)c1O,inactive
14,CC(C)(C)C(=O)C1C(=O)c2ccccc2C1=O,inactive
15,CS(=O)(=O)Nc1ccc([N+](=O)[O-])cc1Oc1ccccc1,inactive
16,CC1COc2ccccc2N1C(=O)C(Cl)Cl (stereo not given),inactive
17,CCC(=O)O,inactive
18,C=C(C)C(=O)OCCC[Si](OC)(OC)OC,inactive
19,CNC[C@H](O)[C@@H](O)[C@H](O)[C@H](O)CO,inactive
20,O=S(=O)(O)c1cc(S(=O)(=O)O)c2c(N=Nc3ccccc3)c(O)ccc2c1,inactive

row,Compound,outcome
1,CC1=C(/C=C/C(C)=C/C=C/C(C)=C/CO)C(C)(C)CCC1,inactive
2,CN(C)c1ccc(C(=N)c2ccc(N(C)C)cc2)cc1,inactive
3,O=[N+]([O-])c1cc(N(CCO)CCO)ccc1NCCO,inactive
4,O=C(O)c1cc(-c2ccccc2)nc2ccccc12,inactive
5,CC(C)n1c(/C=C/[C@@H](O)C[C@@H](O)CC(=O)O)c(-c2ccc(F)cc2)c2ccccc21,inactive
6,C/C=C(C)/C=C/C=C(C)C,inactive
7,CCCCC/C=C\C/C=C\CCCCCCCC(=O)OC,inactive
8,c1ccc2ccccc2c1,inactive
9,Nc1nc2ncc(CNc3ccc(C(=O)N[C@@H](CCC(=O)O)C(=O)O)cc3)nc2c(=O)[nH]1,inactive
10,O=Nc1ccc(O)cc1,inactive
11,CCCCC(CC)COC(=O)/C=C\C(=O)OCC(CC)CCCC (stereo not given),inactive
12,CC(=O)[C@@]1(O)CC[C@H]2[C@@H]3CCC4=CC(=O)CC[C@]4(C)[C@H]3CC[C@@]21C,inactive
13,Clc1cc(Cl)c(Cl)cc1Cl,inactive
14,CCCCCC/C=C/CCCCCCCC(=O)O,inactive
15,O=c1c(-c2ccc(O)cc2)coc2cc(O)ccc12,inactive
16,Cc1ccc(C)c(C)c1,inactive
17,CN(CCOc1ccc(CC2SC(=O)NC2=O)cc1)c1ccccn1 (stereo not given),inactive
18,CC[Si](OC(C)=O)(OC(C)=O)OC(C)=O,inactive
19,CC(=O)CCc1ccccc1,inactive
20,CC1Cc2ccccc2N1NC(=O)c1ccc(Cl)c(S(N)(=O)=O)c1 (stereo not given),inactive
